Measurements published in PubChem BioAssay (NCATS).
Where “and” joins values, the source holds several entries; their conditions need not be identical. Equal values may be shown once. Records with an inconclusive call do not appear. Calls of active or inactive are those of the source. Unless noted, calls follow the shape of the dose curve; as a rule, active = well fitted curve in either direction with a large enough effect (not every such curve was filed as active); inconclusive = small, poorly fitted or top-dose-only effect, or another doubt; inactive = flat fitted curve, though single readings scatter.

Tests used:
[1] = Stat Signaling Pathway (AID 446); conditions: ME-180 (cervical carcinoma) SIE beta-lactamase reporter, IL-6 stimulated, 5 h;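 also: ME-180 cervical cancer cells given 40 pM IL-6 alongside compound; SIE-controlled beta-lactamase reporter measured as 460/530 nm FRET emission ratio; % is scaled to controls: 0 for no effect and ±100 for the full control effect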
How it was run: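 Compound effects on IL-6-induced STAT reporter activity were measured in ME-180 cells. After overnight culture, cells were co-treated with 40 pM IL-6 for 5 hrs before beta-lactamase substrate loading at room temperature.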

[2] = target: Glucocorticoid receptor (Homo sapiens) (UniProt P04150); test: GR-GFP Redistribution (AID 450;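 active = compounds whose dose series gives a full or clear partial fitted curve of increased nuclear translocation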; also: potency is read from the fitted curve at half-maximal effect); conditions: U2OS GR-GFP nuclear translocation, laser cytometry, 2 h
[3] = target: Glucocorticoid receptor (Homo sapiens) (UniProt P04150); test: GR-EFC Redistribution (AID 451; calls by dose curve; also: potency is read from the fitted curve at half-maximal effect); conditions: CHO-K1 GR-EFC translocation, beta-gal luminescence, 2 h
How it was run: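 CHO-K1 cells expressing nuclear EA and GR-ED fragments of b-gal; compounds titrated up to 46 uM final, 2 h at 37 C. GR nuclear translocation read as complemented b-gal luminescence after 1 h RT detection.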

[4] = target: Mitogen-activated protein kinase 10 (Mus musculus) (UniProt Q61831); test: JNK3 AlphaScreen Assay (AID 530); conditions: JNK3 lysate, c-Jun phosphorylation; series mostly up to 57.1 µM;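 also: kinase came from lysate of stimulated human HepG2 cells; signal reports phosphorylation of biotinylated GST-cJun 1-79 at Ser73 with 10 µM ATP; % is scaled to controls: 0 for no effect and ±100 for the full control effect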
How it was run: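 HepG2 lysate (IL-1b/TNFa pre-activated) + biotin-GST-cJun 1-79 + anti-pSer73 cJun; cpd titration, 15 min RT; ATP 10 uM start; Tris pH 7.6, MgCl2, DTT, vanadate; beads in EDTA buffer; AlphaScreen.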

Glucocorticoid receptor (Homo sapiens), sequence (P04150 whole entry, looked up, the tested form may be a part): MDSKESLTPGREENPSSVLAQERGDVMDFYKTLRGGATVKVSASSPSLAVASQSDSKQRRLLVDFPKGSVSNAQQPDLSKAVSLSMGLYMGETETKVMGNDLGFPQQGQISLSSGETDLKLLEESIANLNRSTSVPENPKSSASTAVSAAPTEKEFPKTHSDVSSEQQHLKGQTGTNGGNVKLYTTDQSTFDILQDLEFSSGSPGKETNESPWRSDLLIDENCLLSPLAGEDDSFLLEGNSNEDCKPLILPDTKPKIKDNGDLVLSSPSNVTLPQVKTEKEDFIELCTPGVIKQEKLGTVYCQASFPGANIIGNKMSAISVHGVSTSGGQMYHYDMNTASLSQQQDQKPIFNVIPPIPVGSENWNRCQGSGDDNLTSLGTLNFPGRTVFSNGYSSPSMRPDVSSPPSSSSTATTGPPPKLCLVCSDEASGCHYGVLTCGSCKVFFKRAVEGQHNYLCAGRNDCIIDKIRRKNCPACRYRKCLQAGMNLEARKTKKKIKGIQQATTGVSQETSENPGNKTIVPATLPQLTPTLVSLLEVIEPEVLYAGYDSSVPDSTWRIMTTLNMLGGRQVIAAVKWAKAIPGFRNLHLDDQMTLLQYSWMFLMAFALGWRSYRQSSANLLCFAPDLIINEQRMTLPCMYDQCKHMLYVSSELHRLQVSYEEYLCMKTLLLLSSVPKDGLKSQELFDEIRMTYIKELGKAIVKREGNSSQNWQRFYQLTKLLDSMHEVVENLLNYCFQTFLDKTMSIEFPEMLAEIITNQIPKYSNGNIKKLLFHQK

COc1ccccc1N1CCNCC1
inactive: activity, negative = inhibition ([1]; at 38 µM (top of the series)) 16.4% | Potency [2] > 46 µM | Potency [3] > 46 µM

CN1C[C@H](CNC(=O)OCc2ccccc2)C[C@@H]2c3cccc4c3c(cn4C)C[C@H]21
inactive: activity, negative = inhibition ([1]; at 17.2 µM (top of the series)) -8.15%

NCC1(CC(=O)O)CCCCC1
inactive: activity, negative = inhibition ([1]; at 17.2 µM (top of the series)) -0.102% and 1.2% | activity, negative = inhibition ([1]; at 38 µM (top of the series)) -12.4% | Potency [2] > 46 µM and > 20.6 µM | Potency [3] > 46 µM and > 20.6 µM | outcome [4]

Cc1ncc(CNC(=O)N(CCCl)N=O)c(N)n1
inactive: activity, negative = inhibition ([1]; at 38 µM (top of the series)) -6.98% | Potency [2] > 46 µM | Potency [3] > 46 µM | outcome [4]

c1ccc(C2CC2)c(OCC2=NCCN2)c1
inactive: activity, negative = inhibition ([1]; at 38 µM (top of the series)) -9.49% | Potency [2] > 46 µM | Potency [3] > 46 µM | outcome [4]

NCC(CC(=O)O)c1ccc(Cl)cc1 (stereo unspecified)
inactive: activity, negative = inhibition ([1]; at 17.2 µM (top of the series)) 6.38% | Potency [2] > 20.6 µM

N#CC(C#N)=Cc1ccc(O)c(O)c1
inactive: activity, negative = inhibition ([1]; at 38 µM (top of the series)) -24.2%

CCCN1CCC[C@@H]2Cc3[nH]ncc3C[C@H]21
inactive: activity, negative = inhibition ([1]; at 17.2 µM (top of the series)) 8.2% | activity, negative = inhibition ([1]; at 38 µM (top of the series)) -2.11% and 14.3% | Potency [2] > 46 µM and > 20.6 µM | Potency [3] > 46 µM and > 20.6 µM | outcome [4]

c1ccc2c(c1)OCC(C1=NCCN1)O2 (stereo unspecified)
inactive: activity, negative = inhibition ([1]; at 17.2 µM (top of the series)) -5.78% | Potency [2] > 20.6 µM

O=P1(NCCCl)OCCCN1CCCl (stereo unspecified)
inactive: activity, negative = inhibition ([1]; at 17.2 µM (top of the series)) -3.9% | Potency [2] > 20.6 µM | Potency [3] > 20.6 µM | outcome [4]
